PubChem BioAssay (NCATS)
Several values for one entry are separate records, joined by “and”; a condition that tells them apart may be missing. Equal values may be shown once. Results filed as inconclusive are left out. Activity calls are given as the source filed them. Unless noted, calls follow the shape of the dose curve; as a rule, active = well fitted curve in the direction sought with a large enough effect; inconclusive = small, poorly fitted or top-dose-only effect, or another doubt; inactive = no such curve, though single readings can be large; an effect the other way counts as inactive or inconclusive.

What was measured:
[1] = Cell Viability - SK-N-SH (AID 435; calls by dose curve;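 also: potency is read from the fitted curve at half-maximal effect; compound exposure lasted 40 h at 37 °C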); details: SK-N-SH neuroblastoma cell viability qHTS
Method in brief: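 SK-N-SH human neuroblastoma cells (1500/well) were exposed to compounds in complete medium for 40 h at 37 °C, and intracellular ATP was then measured by CellTiter-Glo luminescence. AC50 was taken from Hill fits, normalized to DMSO and 100 uM tamoxifen.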

[2] = Cellular Toxicity (caspase-3) H-4-II-E (AID 663); details: H-4-II-E rat hepatoma; Potency: caspase-3 activation; series mostly up to 92.2 µM;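 also: cells exposed to compound for 16 hr before readout; 0% = DMSO basal and 100% = 100 µM tamoxifen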
Method in brief: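 Caspase 3/7 activation measured in H-4-II-E cells in complete culture medium after 16 hr treatment at 37 °C, using luciferase-coupled substrate readout; AC50 values come from Hill-equation fits of normalized concentration-response data.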

[3] = MultiTox-Fluor Cytotoxicity Assay - LYMP1-002 - Dead Cells (AID 960); details: LYMP1-002 lymphoblastoid cells, dead-cell protease fluorescence; series mostly up to 46.1 µM;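 also: 0% = DMSO and 100% = tetraoctylammonium bromide; nearly all actives have a fitted effect of over 60% in size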
Method in brief: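 Dead-cell fluorescence (Ex/Em 485/520) after 16 h compound exposure at 37 C of LYMP1-002 lymphoblastoid cells in complete medium; AC50 by Hill equation, with data scaled between DMSO and 15 uM tetraoctylammonium bromide.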

[4] = Cell Viability - LYMP2-004 (AID 966); details: LYMP2-004 lymphoblastoid cell viability, qHTS; series mostly up to 92.2 µM;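 also: plate controls were DMSO only for no effect and tetraoctylammonium bromide control for full effect; nearly all actives have a fitted effect of over 65% in size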
Method in brief: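 AC50 values come from Hill modelling of concentration-dependent loss of intracellular ATP, measured by CellTiter-Glo luminescence. Human LYMP2-004 lymphoblastoid cells (2500/well) were exposed to compound for 24 h at 37 C.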

[5] = Cell Viability - LYMP2-005 (AID 967); details: LYMP2-005 lymphoblastoid cell viability; series mostly up to 92.2 µM;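 also: plate controls were DMSO only for no effect and 92 µM tetraoctylammonium bromide control for full effect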
Method in brief: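 CellTiter-Glo luminescence (cellular ATP) read-out; LYMP2-005 lymphoblastoid cells, 2500/well, 5 h pre-incubation, then 24 h compound exposure at 37 C in complete medium. Tetraoctylammonium bromide positive control; AC50 by standard Hill fit.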

[6] = Cell Viability - LYMP2-013 (AID 970); details: LYMP2-013 lymphoblastoid cells viability; series mostly up to 92.2 µM;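 also: 0% = DMSO only and full inhibition = tetraoctylammonium bromide control; nearly all actives have a fitted effect of over 55% in size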
Method in brief: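 qHTS cytotoxicity: ATP-dependent luminescence (CellTiter-Glo, 30 min room temperature) read after 24 h compound exposure at 37 C of 2500 LYMP2-013 lymphoblastoid cells per well. Concentration-response fitted with Hill equation to give AC50.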

[7] = Cell Viability - LYMP2-025 (AID 976); details: LYMP2-025 lymphoblastoid cell viability; series mostly up to 92.2 µM;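 also: plate controls were DMSO only for no effect and tetraoctylammonium bromide control for full effect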
Method in brief: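 Cytotoxicity read as loss of intracellular ATP (luciferase luminescence) after 24 h compound treatment at 37 C. Uses LYMP2-025 lymphoblastoid cells in 1536-well format; Hill-equation modelling gives AC50; tetraoctylammonium bromide as positive control.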

[8] = Cell Viability - LYMP2-007 (AID 979); details: LYMP2-007 lymphoblastoid cell viability; series mostly up to 92.2 µM;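 also: cells exposed to compound for 24 h before reading; 0% = DMSO only and the negative end = 92 µM tetraoctylammonium bromide; nearly all actives have a fitted effect of over 60% in size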
Method in brief: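 AC50 values come from Hill-equation fits of luminescent intracellular ATP (CellTiter-Glo, 30 min, room temperature) following 24 h compound exposure at 37 C. Cells: LYMP2-007 lymphoblastoid line, 2500 per well, in complete culture medium.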

[9] = Cell Viability - LYMP2-014 (AID 983); details: LYMP2-014 lymphoblastoid cells, viability qHTS; series mostly up to 92.2 µM;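 also: plate controls were DMSO only for no effect and 92 µM tetraoctylammonium bromide for full effect; nearly all actives have a fitted effect of over 50% in size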
Method in brief: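 Intracellular ATP loss, read by luciferase luminescence, measures acute cytotoxicity after 24 h compound exposure of lymphoblastoid LYMP2-014 cells (2500/well, 37 C). Concentration-response data fitted to the Hill equation for AC50.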

[10] = Cell Viability - LYMP2-018 (AID 985); details: LYMP2-018 lymphoblastoid cells, viability (qHTS); series mostly up to 92.2 µM;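 also: plate controls were DMSO only for no effect and tetraoctylammonium bromide at 92 µM for full effect; nearly all actives have a fitted effect of over 50% in size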
Method in brief: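 Viability read as CellTiter-Glo luminescence (cellular ATP) after 24 hr compound exposure at 37 C of 2500 LYMP2-018 lymphoblastoid cells/well, pre-plated 5 hr. Hill-equation modelling gave AC50.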

[11] = Cell Viability - LYMP2-022 (AID 987); details: LYMP2-022 lymphoblastoid cell viability; series mostly up to 92.2 µM;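 also: 0% = DMSO alone and full effect = tetraoctylammonium bromide at 92 µM; nearly all actives have a fitted effect of over 55% in size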
Method in brief: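 Cytotoxicity read as decreased cellular ATP (CellTiter-Glo luminescence, 30 min room temperature) after 24 hours compound exposure of 2500 lymphoblastoid LYMP2-022 cells/well at 37 C. Concentration-response data fitted with standard Hill equation for AC50.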

[12] = Cell Viability - LYMP2-024 (AID 988); details: LYMP2-024 lymphoblastoid cell viability; series mostly up to 92.2 µM;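 also: plate controls were DMSO only for no effect and 92 µM tetraoctylammonium bromide for full effect; nearly all actives have a fitted effect of over 60% in size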
Method in brief: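 Cytotoxicity was taken as a decrease in ATP (CellTiter-Glo luminescence) after 24 hr compound exposure at 37 C of LYMP2-024 lymphoblastoid cells, 2500 cells/well. Concentration-response data were fitted to the Hill equation to give AC50.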

[13] = qHTS assay for small molecule agonists of retinoid X receptor alpha signaling (AID 588544); details: HEK293T RXRa-UAS-bla, beta-lactamase reporter, 18 h; 530 nm emission
[14] = target: Thyroid hormone receptor beta (Homo sapiens) (UniProt P10828); assay: qHTS assay for small molecule agonists of thyroid hormone receptor beta signaling (AID 588545; calls by dose curve); details: TR-UAS-bla GripTite HEK 293, beta-lactamase ratio, agonist mode, 18 h; series mostly up to 76.7 µM
Thyroid hormone receptor beta (Homo sapiens), sequence (P10828 whole entry, looked up): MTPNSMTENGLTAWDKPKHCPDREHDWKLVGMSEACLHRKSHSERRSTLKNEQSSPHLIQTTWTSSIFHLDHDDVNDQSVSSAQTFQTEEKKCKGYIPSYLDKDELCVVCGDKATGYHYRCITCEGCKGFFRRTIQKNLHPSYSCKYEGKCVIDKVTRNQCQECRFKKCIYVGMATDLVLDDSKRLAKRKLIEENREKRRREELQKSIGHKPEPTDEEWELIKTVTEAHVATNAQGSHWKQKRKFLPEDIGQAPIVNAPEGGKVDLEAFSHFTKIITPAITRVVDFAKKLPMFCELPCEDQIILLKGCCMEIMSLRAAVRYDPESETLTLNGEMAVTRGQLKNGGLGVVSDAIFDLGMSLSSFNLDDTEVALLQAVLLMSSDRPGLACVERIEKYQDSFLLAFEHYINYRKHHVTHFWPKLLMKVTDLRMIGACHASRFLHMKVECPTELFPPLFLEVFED
Method in brief: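 Agonist activity was read as beta-lactamase CCF4 fluorescence (405 ex, 460/530 em), scaled between DMSO (0%) and 10 nM T3 (100%), then Hill-fitted for EC50 and efficacy. HEK 293 TR-UAS-bla cells in 2% charcoal/dextran FBS medium were exposed 18 h at 37 C.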

[15] = qHTS assay for small molecule antagonists of retinoid X receptor alpha signaling (AID 588546); details: HEK293T RXRa-UAS-bla, beta-lactamase ratio, antagonist mode; measured here: W530 green channel, cytotoxicity proxy;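 also: cells stimulated with 9-cis-retinoic acid as agonist; % is scaled to controls: 0 for no effect and ±100 for the full control effect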
Method in brief: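 Beta-lactamase reporter inhibition, read as CCF4 fluorescence ratio (ex 405, em 460/530 nm) after 2 h at RT. HEK293T UAS-bla cells, 2500/well, were stimulated with 9-cis-RA at 500 or 100 nM final alongside test compound for 18 h at 37 C.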

[16] = target: Thyroid hormone receptor beta (Homo sapiens) (UniProt P10828); assay: qHTS assay for small molecule antagonists of thyroid hormone receptor beta signaling (AID 588547; active = well fitted inhibition curve with a large enough effect in the signal ratio, with a control signal flat, not every such curve was filed as active; the % refers to the signal ratio;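 also: cells stimulated with 0.4 nM T3 agonist during compound exposure; % is scaled to controls: 0 for no effect and ±100 for the full control effect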); details: TR-UAS-bla HEK293, beta-lactamase ratio, antagonist mode, 18 h
Method in brief: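 TR-UAS-bla GripTite HEK293 cells in 2% charcoal/dextran FBS medium were preincubated 4 h at 37 C, given compound (0.59 nM to 92 uM) plus 0.4 nM T3 (final) for 18 h, then CCF4 for 2 h at RT; Hill fit gave IC50.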

[17] = target: Tumor necrosis factor (Homo sapiens) (UniProt P01375); assay: qHTS assay to identify small molecules that stimulate Tumor Necrosis Factor-alpha (TNF-alpha) secretion (AID 651757; active = well fitted curve in the direction sought with a large enough effect in the signal ratio; the % refers to the signal ratio; also: 0% is about no effect); details: Human cells, HTRF 665/615 ratio; series mostly up to 92.2 µM
Tumor necrosis factor (Homo sapiens), sequence (P01375 whole entry, looked up): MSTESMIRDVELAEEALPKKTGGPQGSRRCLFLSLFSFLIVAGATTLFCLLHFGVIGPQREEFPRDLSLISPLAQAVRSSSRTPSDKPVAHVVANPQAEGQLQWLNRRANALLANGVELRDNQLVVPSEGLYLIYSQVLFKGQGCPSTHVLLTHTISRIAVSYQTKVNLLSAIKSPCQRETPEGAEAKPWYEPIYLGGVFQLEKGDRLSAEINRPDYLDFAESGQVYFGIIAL
Method in brief: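 Secreted TNF-alpha quantified by TR-FRET sandwich of two labeled anti-TNF-alpha antibodies, incubated 3 hr at room temperature. Preceded by 17 hr, 37 C compound treatment of THP-1 cells at 3000 cells/well.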

[18] = qHTS assay for cell viability of HEK293 cells (AID 743288); details: ATP luminescence (CellTiter-Glo), 18 h, stronger effect = lower value; also: % is scaled to controls: 0 for no effect and ±100 for the full control effect; nearly all actives have a fitted effect of over 50% in size
Method in brief: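 After 18 h compound exposure at 37 C, parental HEK293 cells (2,000/well) are lysed with CellTiter-Glo and luminescence is read following 30 min at room temperature.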

[19] = Cellular Toxicity (caspase-3) HUV-EC-C (AID 656); details: HUV-EC-C cells, caspase-3 activation (apoptosis), vehicle = 0, 100 µM tamoxifen = 100%; series mostly up to 92.2 µM;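 also: 0% = DMSO basal and 100% = 100 µM tamoxifen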
Method in brief: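 HUV-EC-C endothelial cells, 1000/well, were pre-incubated 5 hr at 37°C, then exposed to compounds for 16 hr at 37°C. Caspase-Glo 3/7 luminescence was read after 20 min at room temperature. AC50 came from Hill fits, normalized to DMSO and 100 uM tamoxifen.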

[20] = target: Nuclear receptor subfamily 1 group I member 2 (Rattus norvegicus) (UniProt Q9R1A7); assay: qHTS assay for small molecule activators of the rat pregnane X receptor (rPXR) signaling pathway (AID 651751; call rule not given here; also: 0% is about no effect); details: rPXR reporter cells, luciferase (One-Glo), 24 h
Nuclear receptor subfamily 1 group I member 2 (Rattus norvegicus), sequence (Q9R1A7 whole entry, looked up): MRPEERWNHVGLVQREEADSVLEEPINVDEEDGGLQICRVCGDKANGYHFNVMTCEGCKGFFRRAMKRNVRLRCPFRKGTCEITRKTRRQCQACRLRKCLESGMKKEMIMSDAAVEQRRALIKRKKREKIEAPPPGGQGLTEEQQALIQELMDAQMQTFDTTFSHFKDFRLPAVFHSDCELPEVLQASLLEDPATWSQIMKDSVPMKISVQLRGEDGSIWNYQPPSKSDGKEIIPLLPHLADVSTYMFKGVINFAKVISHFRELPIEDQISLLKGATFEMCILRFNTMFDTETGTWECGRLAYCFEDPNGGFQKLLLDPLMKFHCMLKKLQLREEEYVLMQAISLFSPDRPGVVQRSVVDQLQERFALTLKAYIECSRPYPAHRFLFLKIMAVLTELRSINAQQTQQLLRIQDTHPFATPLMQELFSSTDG

COC(=O)Nc1cccc(OC(=O)Nc2cccc(C)c2)c1
14%: max response [13]
inactive: Potency [1] > 92 µM | Potency [2] | Potency [3] | Potency [4] | Potency [5] | Potency [6] | Potency [7] | Potency [8] | Potency [9] | Potency [10] | Potency [11] | Potency [12] | Potency [14] | activity change % (negative = inhibition) [16] -5.68% | outcome [17] | max response [18] -7.47%
-2.23%: max response [15]

CCCCOCC1CO1 (configuration not stated)
inactive: Potency [1] > 92 µM | outcome [19] | Potency [2] | Potency [3] | Potency [4] | Potency [5] | Potency [6] | Potency [7] | Potency [8] | Potency [9] | Potency [10] | Potency [11] | Potency [12] | Potency [14] | activity change % (negative = inhibition) [16] 12.9% | outcome [17] | max response [20] 2.3%
12.9%: max response [15]
5.09%: max response [13]

OCC(Cl)CCl (configuration not stated)
inactive: Potency [1] > 92 µM | outcome [19] | Potency [3] | Potency [4] | Potency [5] | Potency [6] | Potency [7] | Potency [8] | Potency [9] | Potency [10] | Potency [11] | Potency [12] | Potency [14] | activity change % (negative = inhibition) [16] -13.6% | outcome [17] | max response [18] -6.78% | max response [20] 2.56%
-11.1%: max response [15]
-11.4%: max response [13]

Oc1cc(Cl)ccc1Cl
inactive: Potency [1] > 92 µM | Potency [2] | Potency [3] | Potency [4] | Potency [5] | Potency [6] | Potency [7] | Potency [8] | Potency [9] | Potency [10] | Potency [11] | Potency [12] | Potency [14] | activity change % (negative = inhibition) [16] -3.5% | outcome [17] | max response [20] -2.5% and -2.48%
-10.2% and -8.32%: max response [13]
-4.84% and -5.75%: max response [15]

ClC=CCl
inactive: Potency [1] > 92 µM | outcome [19] | Potency [2] | Potency [3] | Potency [4] | Potency [6] | Potency [7] | Potency [8] | Potency [9] | Potency [10] | Potency [11] | Potency [12] | Potency [14] | activity change % (negative = inhibition) [16] -5.48% | outcome [17] | max response [20] -4.21%
-4.87%: max response [15]
-1.25%: max response [13]

ClCC(Br)CBr (configuration not stated)
-9.36%: max response [13]
inactive: Potency [1] > 92 µM | outcome [19] | Potency [2] | Potency [3] | Potency [4] | Potency [5] | Potency [6] | Potency [7] | Potency [8] | Potency [9] | Potency [10] | Potency [11] | Potency [12] | Potency [14] | activity change % (negative = inhibition) [16] 6.39% | outcome [17] | max response [18] -7.97% | max response [20] 0.571%
-1.84%: max response [15]

CCC#N
15.9%: max response [15]
inactive: Potency [1] > 92 µM | outcome [19] | Potency [2] | Potency [3] | Potency [4] | Potency [5] | Potency [6] | Potency [7] | Potency [8] | Potency [9] | Potency [10] | Potency [11] | Potency [12] | Potency [14] | activity change % (negative = inhibition) [16] -12.3% | outcome [17] | max response [18] -7.94% | max response [20] -2.01%
3.48%: max response [13]
